Test results as given in the supplement of paper PMC10646978.
± gives the standard deviation.

Assays:
Details in all cases: modulator concentration 10 µM
[1] = tested on: RAW-Dual (murine macrophage reporter line); assay: NF-kB reporter (SEAP) activity fold change vs agonist alone; higher = enhanced NF-kB activity
Procedure, shortened: (§1)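 In 384-well plates holding 50 000 RAW-Dual murine macrophage reporter cells per well, compound at 10 μM final was pre-incubated for 1 hour at 37 °C, after which a PRR agonist was added overnight. Supernatant SEAP read with QUANTI-Blue at 620 nm absorbance reported NF-κB, and Lucia luciferase read with QUANTI-Luc luminescence reported IRF. Fold change values come from dividing each reporter signal by the mean of agonist-only control wells on the same plate, averaged over replicate plates with propagated errors.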

[2] = tested on: RAW-Dual (murine macrophage reporter line); assay: IRF reporter (Lucia luciferase) activity fold change vs agonist alone; higher = enhanced IRF activity
Procedure, shortened: as §1

[3] = tested on: RAW-Dual (murine macrophage reporter line); assay: viability score (confluency relative to resting cells, overnight) (fraction); higher = more viable, active = viable (0.7 or more)
Procedure, shortened: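 Compound was added at a final 10 μM to RAW-Dual macrophages in 384-well plates and left overnight. Confluency was imaged with IncuCyte, and two masks were generated in IncuCyte software over all imaged wells. Each viability score is confluency relative to resting cells, and a compound met the cutoff only when both masks were above 70% of resting cells.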

[4] = agonist: CpG ODN 1826 0.5 ug/mL

SMILES	NF-kB reporter [1, 4]	NF-kB reporter ([1]; agonist: LPS 0.1 ug/mL)	NF-kB reporter ([1]; agonist: MPLA […])	IRF reporter ([2]; agonist: 3'3'-cGAMP 10 ug/mL)	IRF reporter ([2]; agonist: LPS 0.1 ug/mL)	IRF reporter ([2]; agonist: MPLA […])	viability score [3]
COS(=O)(=O)[O-].C[N+]1(C)CCC(=C(c2ccccc2)c2ccccc2)CC1	1.35 ± 0.061	1.09 ± 0.093	1.76 ± 0.32	0.849 ± 0.047	0.979 ± 0.15	0.823 ± 0.18	0.958 (active)
CCOc1ccc(-c2cccc(NC(=O)c3c(F)cccc3F)c2)nn1	0.969 ± 0.043	1.06 ± 0.088	1.13 ± 0.061	0.861 ± 0.053	1.11 ± 0.21	1.23 ± 0.46	0.982 (active)
COC(=O)N[C@H](C(=O)N[C@@H](Cc1ccccc1)[C@@H](O)CN(Cc1ccc(-c2ccccn2)cc1)NC(=O)[C@@H](NC(=O)OC)C(C)(C)C)C(C)(C)C.O=S(=O)(O)O	1.78 ± 0.14	1.27 ± 0.1	1.46 ± 0.15	0.886 ± 0.064	1.02 ± 0.061	1.14 ± 0.1	1.01 (active)
CC(C)(C)NCC(O)COc1cccc2c1CC(O)C(O)C2 (centres undefined)	1.26 ± 0.3	1 ± 0.11	1.05 ± 0.095	0.919 ± 0.045	1.04 ± 0.16	0.968 ± 0.17	0.931 (active)
CCc1cc(=O)oc2c(C)c(OCC(=O)c3ccc(OC)cc3)ccc12	0.804 ± 0.066	0.837 ± 0.039	1.06 ± 0.11	0.925 ± 0.062	1.45 ± 0.084	1.62 ± 0.14	1.01 (active)
O=C(NCC#CCOc1cccc(C(F)(F)F)c1)Nc1c(F)cccc1F	0.921 ± 0.077	1.13 ± 0.12	0.922 ± 0.045	0.994 ± 0.051	1.07 ± 0.17	1.15 ± 0.39	1.01 (active)
COc1cc2nc(N(C)CCCNC(=O)C3CCCO3)nc(N)c2cc1OC (centres undefined) [Prestw-322]	1.45 ± 0.43	0.957 ± 0.11	1.02 ± 0.068	0.695 ± 0.13	0.934 ± 0.35	0.866 ± 0.11	0.996 (active)
Cl.Cl.OCCN1CCN(CCCN2c3ccccc3Sc3ccc(C(F)(F)F)cc32)CC1	0.972 ± 0.047	0.893 ± 0.073	0.91 ± 0.05	0.895 ± 0.042	1.03 ± 0.15	0.947 ± 0.3	0.677 (inactive)
Cc1ccc(NC(=O)Nc2c(C)nc(N3CCN(C)CC3)nc2C)cc1F	0.993 ± 0.049	1.03 ± 0.11	0.818 ± 0.037	0.925 ± 0.046	1.21 ± 0.083	1.17 ± 0.15	0.97 (active)
O=C(CC(c1ccccc1)c1ccccc1)Nc1ccc(CC(=O)N2CCC(O)CC2)cc1	1.03 ± 0.078	1.13 ± 0.097	0.907 ± 0.11	1.05 ± 0.062	1.13 ± 0.082	1.25 ± 0.1	1.01 (active)
COC(=O)CSc1nc(O)c2c(C)c(C)sc2n1	0.808 ± 0.077	0.829 ± 0.04	1.03 ± 0.1	0.984 ± 0.046	1.49 ± 0.093	1.55 ± 0.19	1.01 (active)
C(=C\c1ccccc1)/CN1CCN(C(c2ccccc2)c2ccccc2)CC1	1.14 ± 0.16	0.957 ± 0.37	0.989 ± 0.065	0.828 ± 0.028	1.23 ± 0.44	1.33 ± 0.1	0.979 (active)
COC(=O)C1=CN(CC2CCCO2)C=C(C(=O)OC)C1c1cccc(Cl)c1 (centres undefined)	0.59 ± 0.053	0.736 ± 0.065	0.83 ± 0.072	0.82 ± 0.037	1.17 ± 0.069	1.1 ± 0.093	0.994 (active)
C[C@]1(O)C[C@@H](c2nc(-c3ccc4ccc(-c5ccccc5)nc4c3)c3c(N)nccn32)C1	0.797 ± 0.04	1.26 ± 0.1	0.899 ± 0.08	0.593 ± 0.055	0.971 ± 0.072	0.958 ± 0.17	1 (active)
CC(=NN1CCN(Cc2cccc3ccccc23)CC1)c1ccc(Br)cc1	1.08 ± 0.12	1.04 ± 0.071	1.08 ± 0.044	1 ± 0.13	1.05 ± 0.12	1.11 ± 0.29	1 (active)
CCOC(=O)c1c(N)sc(C(=O)N2CCCC(C(N)=O)C2)c1C (centres undefined)	0.442 ± 0.15	0.873 ± 0.095	0.356 ± 0.17	0.982 ± 0.039	2.11 ± 0.89	1.79 ± 0.39	0.932 (active)
CC(=O)N1CC(C(=O)Nc2ccc(Br)c(C)c2)C1	1.05 ± 0.071	0.996 ± 0.082	0.973 ± 0.053	0.988 ± 0.035	1.03 ± 0.048	0.909 ± 0.089	0.997 (active)
Cc1cc(Cl)ccc1NC(=O)c1ccc(CN2CCN(c3ccccc3)CC2)cc1	0.684 ± 0.053	0.999 ± 0.07	0.978 ± 0.085	0.803 ± 0.037	1.07 ± 0.069	1.2 ± 0.11	1.02 (active)
CCOc1nc2cccc(C(=O)O)c2n1Cc1ccc(-c2ccccc2-c2nn[nH]n2)cc1	1.09 ± 0.15	1.17 ± 0.38	0.976 ± 0.054	0.907 ± 0.069	1.26 ± 0.31	0.98 ± 0.13	1.01 (active)
Oc1c(Cl)cc(Cl)cc1Sc1cc(Cl)cc(Cl)c1O	1.18 ± 0.11	0.917 ± 0.061	3.21 ± 0.07	0.564 ± 0.031	1.03 ± 0.16	1.1 ± 0.21	0.441 (inactive)
COc1cccc(N2C(=O)CN(Cc3ccccc3)C3CS(=O)(=O)CC32)c1 (centres undefined)	1.43 ± 0.078	0.719 ± 0.057	1.49 ± 0.093	0.322 ± 0.034	0.237 ± 0.05	0.216 ± 0.075	0.832 (active)
COC(=O)C1=CN(CC2CCCO2)C=C(C(=O)OC)C1c1ccc(Cl)cc1 (centres undefined)	0.999 ± 0.19	0.992 ± 0.11	1.44 ± 0.54	0.94 ± 0.025	1.04 ± 0.13	1.07 ± 0.11	1 (active)
Cc1ccc(C)c(Cc2cc([N+](=O)[O-])ccc2C)c1	0.287 ± 0.023	0.436 ± 0.081	0.726 ± 0.026	1.28 ± 0.081	1.01 ± 0.084	1.57 ± 0.28	0.996 (active)
Cc1nnc(NC(=O)c2cccc([N+](=O)[O-])c2)s1	1.03 ± 0.084	0.97 ± 0.093	0.999 ± 0.038	1.05 ± 0.25	1.06 ± 0.049	1.09 ± 0.15	1 (active)
COc1ccc(N2C(=O)C(=Cc3ccc([N+](=O)[O-])s3)SC2=S)cc1	0.879 ± 0.17	1.55 ± 0.14	1.71 ± 0.16	0.439 ± 0.012	1.25 ± 0.23	1.2 ± 0.26	0.9 (active)
COc1cc(O)c2c(=O)cc(-c3ccc(O)cc3)oc2c1	1.15 ± 0.098	1.04 ± 0.076	1.01 ± 0.024	0.795 ± 0.11	0.959 ± 0.049	0.798 ± 0.099	0.997 (active)
Cc1ccc(C(=O)N(CCCN)[C@@H](c2nc3cc(Cl)ccc3c(=O)n2Cc2ccccc2)C(C)C)cc1	0.186 ± 0.034	0.318 ± 0.13	0.59 ± 0.089	0.209 ± 0.057	0.52 ± 0.23	0.241 ± 0.09	0.0279 (inactive)
